PMC4336329 (PLoS ONE, 2015)
Out of some 310,000 compounds screened, about 14,000 (4.5%) showed an effect of 50% or more. Effects have a minus sign here. Only a selection was taken, and strong results are over-represented in it overall.

molecular target: human ether-à-go-go-related gene (hERG) potassium channel (human, UniProt Q12809); experiment: primary screen, population patch clamp on CHO cells stably expressing hERG; higher = less effect of the substance
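Also: peak tail current of the secondary pulse compared with the same well before compound.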

Chain of human ether-à-go-go-related gene (hERG) potassium channel (Q12809 whole entry, looked up): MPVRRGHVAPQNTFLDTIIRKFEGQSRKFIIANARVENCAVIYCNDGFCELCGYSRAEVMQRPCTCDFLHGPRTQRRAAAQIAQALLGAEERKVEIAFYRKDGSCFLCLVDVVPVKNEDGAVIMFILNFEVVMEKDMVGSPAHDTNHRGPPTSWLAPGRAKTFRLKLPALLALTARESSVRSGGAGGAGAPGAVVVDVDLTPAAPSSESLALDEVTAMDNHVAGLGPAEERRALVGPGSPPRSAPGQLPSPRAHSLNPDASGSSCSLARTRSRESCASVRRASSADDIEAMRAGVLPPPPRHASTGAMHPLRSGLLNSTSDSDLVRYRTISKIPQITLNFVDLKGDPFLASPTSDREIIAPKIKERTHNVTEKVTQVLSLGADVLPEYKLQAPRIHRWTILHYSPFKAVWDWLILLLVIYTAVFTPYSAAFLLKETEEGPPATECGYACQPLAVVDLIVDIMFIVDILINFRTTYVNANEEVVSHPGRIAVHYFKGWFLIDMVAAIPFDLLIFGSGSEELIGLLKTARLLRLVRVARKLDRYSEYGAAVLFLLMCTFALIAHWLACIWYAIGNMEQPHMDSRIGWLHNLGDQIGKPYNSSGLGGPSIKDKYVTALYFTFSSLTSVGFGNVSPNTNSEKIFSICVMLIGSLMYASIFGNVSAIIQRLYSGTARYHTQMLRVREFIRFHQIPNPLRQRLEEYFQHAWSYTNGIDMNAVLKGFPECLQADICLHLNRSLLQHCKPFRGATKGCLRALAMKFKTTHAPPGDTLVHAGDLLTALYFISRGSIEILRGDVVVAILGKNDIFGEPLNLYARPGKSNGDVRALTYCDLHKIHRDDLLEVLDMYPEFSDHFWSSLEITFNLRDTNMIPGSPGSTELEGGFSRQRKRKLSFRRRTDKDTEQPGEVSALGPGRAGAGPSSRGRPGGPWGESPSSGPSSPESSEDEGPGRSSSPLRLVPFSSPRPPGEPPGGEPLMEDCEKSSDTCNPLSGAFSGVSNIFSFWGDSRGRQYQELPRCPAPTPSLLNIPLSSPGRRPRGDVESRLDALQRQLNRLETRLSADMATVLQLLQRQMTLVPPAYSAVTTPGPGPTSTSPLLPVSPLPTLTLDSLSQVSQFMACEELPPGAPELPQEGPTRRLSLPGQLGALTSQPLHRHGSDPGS

Compared with `COC(=O)c1ccc(N2C(=O)C3CC=CC(C)C3C2=O)cc1` (stereo not drawn), `COc1ccc(C(=O)N2CCN(c3ccccc3OC)CC2)cc1` is higher in “hERG current change (%, negative = inhibition) at 10uM” value: 19.3% for the first, 21% for the second.

First: COc1ccc(OC)c(NC(=O)CCN2CCN(c3ccccc3OC)CC2)c1
Second: COc1ccc(C(=O)CCN2CCN(c3ccccc3OC)CC2)cc1.Cl
The “hERG current change (%, negative = inhibition) at 10uM” value of the first is higher: 2.82% for the first, -50.3% for the second.

First: OC1CCCN(Cc2nc(Cc3ccccc3Cl)no2)C1 (stereo not drawn)
Second: OCCC1CN(Cc2cnn(-c3ccccc3Cl)c2)CCN1Cc1ccsc1 (stereo not drawn)
The “hERG current change (%, negative = inhibition) at 10uM” value of the first is higher: 9.94% for the first, -11.7% for the second.

Going from `O=C(CN(Cc1ccco1)C(=O)c1ccc(F)cc1F)Nc1ccccc1C(F)(F)F` to `O=C(CCCc1ccccc1)Nc1ccc(Br)cc1F`, the “hERG current change (%, negative = inhibition) at 10uM” value rises from -21.5% to 14.4%.

Going from `CCOC(=O)C1CCN(C(=O)COc2ccc(Cl)cc2C)CC1` to `CCOC(=O)C1CCN(C(=O)COc2ccc(Cl)cc2Cl)CC1`, the “hERG current change (%, negative = inhibition) at 10uM” value rises from -46.1% to -40.7%.

Going from `CCOC(=O)C1CCN(C(=O)COc2cc(C)c(Br)cc2C)CC1` to `CCOC(=O)C1CCN(C(=O)COc2cc(C)c(Br)c(C)c2)CC1`, the “hERG current change (%, negative = inhibition) at 10uM” value rises from -54.7% to -43.2%.

First: CCOC(=O)C1CCN(C(=O)COc2ccc(Br)cc2C)CC1
Second: CCOC(=O)C1CCN(C(=O)COc2ccc(Br)cc2Br)CC1
The “hERG current change (%, negative = inhibition) at 10uM” value of the first is higher: -19.3% for the first, -51.8% for the second.

Compared with `COc1cccc(N2C(=O)C3C(C2=O)C3(c2ccccc2)c2ccccc2)c1` (stereo not drawn), `CN(CC(=O)Nc1ccccc1Br)C(=O)CNC(=O)c1ccc(Oc2ccccc2)cc1` is lower in “hERG current change (%, negative = inhibition) at 10uM” value: -3.19% for the first, -17.8% for the second.

First: CCN(CC)C(=O)CSc1nnc2sc3ccccc3n12
Second: Cc1cc(C)n2nc(SCC(=O)Nc3ccccc3)nc2n1
The “hERG current change (%, negative = inhibition) at 10uM” value of the first is higher: 14.8% for the first, -4.16% for the second.

Compared with `CCOC(=O)N1CCN(Cc2ccccn2)CC1.O=C(O)C(=O)O`, `CCOC(=O)C1(CCc2ccccc2)CCN(Cc2ccccn2)CC1` is lower in “hERG current change (%, negative = inhibition) at 10uM” value: 0.59% for the first, -74.3% for the second.

Compared with `CCOC(=O)C1(Cc2ccc(Cl)cc2)CCN(Cc2nccn2CC)CC1`, `CCOC(=O)C1(Cc2ccccc2)CCN(Cc2nccn2CC)CC1` is higher in “hERG current change (%, negative = inhibition) at 10uM” value: -67.6% for the first, -20% for the second.

First: CCOC(=O)C1(CCc2ccccc2)CCN(Cc2nccn2CC)CC1
Second: CCOC(=O)C1(CCCc2ccccc2)CCN(Cc2nccn2CC)CC1
The “hERG current change (%, negative = inhibition) at 10uM” value of the first is higher: -66.2% for the first, -74% for the second.

Going from `CCOC(=O)C1(Cc2ccccc2)CCCN(Cc2ccccn2)C1` (stereo not drawn) to `CCOC(=O)C1(Cc2cccc(OC)c2)CCCN(Cc2nccn2CC)C1` (stereo not drawn), the “hERG current change (%, negative = inhibition) at 10uM” value falls from -20.7% to -30.8%.

Going from `CCOC(=O)C1(CCOc2ccccc2)CCN(Cc2nccn2CC)CC1` to `CCn1ccnc1[C@@H]1C[C@H]2CN(c3ccccc3OC)C(=O)[C@]23CCCN13`, the “hERG current change (%, negative = inhibition) at 10uM” value rises from -58.2% to 19.8%.

First: CCOC(=O)Cn1cnc2c(cnn2-c2ccc(Cl)cc2)c1=O
Second: Cc1ccc(CN2CCN(Cc3cnn(-c4ccc(Cl)cc4)c3)CC2CCO)o1 (stereo not drawn)
The “hERG current change (%, negative = inhibition) at 10uM” value of the first is higher: -4.32% for the first, -69.8% for the second.

Compared with `Cc1cc(OCC(=O)c2ccc(C(F)(F)F)cc2)n2cnnc2n1`, `Cc1cccc(NC(=O)CSc2nc3nc(C)cc(C)n3n2)c1` is lower in “hERG current change (%, negative = inhibition) at 10uM” value: 5.8% for the first, -32.6% for the second.

Going from `COc1ccc(N(CC(=O)Nc2cccc([N+](=O)[O-])c2C)S(C)(=O)=O)cc1OC` to `CCN(CC)S(=O)(=O)c1cccc(NC(=O)COC(=O)c2n[nH]c(=O)c3ccccc23)c1`, the “hERG current change (%, negative = inhibition) at 10uM” value rises from -7.79% to -2.07%.

Going from `S=C(NCc1ccco1)Nc1cccc(Cl)c1` to `Cc1cccc(-c2nnc(NC(=O)c3cccs3)s2)c1`, the “hERG current change (%, negative = inhibition) at 10uM” value falls from -6.16% to -21.7%.

First: COC(=O)c1ccccc1NC=C1C(=O)OC2(CCCCC2)OC1=O
Second: Cc1cc(=O)oc2cc(NC(=O)c3ccccc3C(=O)O)ccc12
The “hERG current change (%, negative = inhibition) at 10uM” value of the first is lower: -1.07% for the first, 15.7% for the second.

First: COc1ccc(S(=O)(=O)n2ccc(-c3ccc(OCCN(C)c4ccccn4)cc3)n2)cc1
Second: COc1ccc(S(=O)(=O)NCc2cccs2)cc1
The “hERG current change (%, negative = inhibition) at 10uM” value of the first is higher: 11.4% for the first, 2.67% for the second.

Compared with `Cc1oc(S(=O)(=O)N2CCOCC2)cc1C(=O)Nc1ccc(F)cc1`, `Cc1ccc(CN2CCN(Cc3cnn(-c4ccc(F)cc4)c3)CC2CCO)o1` (stereo not drawn) is lower in “hERG current change (%, negative = inhibition) at 10uM” value: -6.29% for the first, -56.1% for the second.

Going from `O=C(CSc1nc2ncccc2[nH]1)Nc1ccc2c(c1)OCO2` to `Cc1cc(C)cc(NC(=O)CSc2nc3nc(C)cc(C)n3n2)c1`, the “hERG current change (%, negative = inhibition) at 10uM” value falls from 9.63% to -50.2%.

First: Cc1cc(C)n2nc(SCC(=O)c3cc(C)n(CC4CCCO4)c3C)nc2n1 (stereo not drawn)
Second: CCCn1c(C)cc(C(=O)CSc2nc3nc(C)cc(C)n3n2)c1C
The “hERG current change (%, negative = inhibition) at 10uM” value of the first is lower: 1.05% for the first, 6.97% for the second.

Compared with `Cc1cc(C)n2nc(SCC(=O)c3cc(C)n(-c4cc(C)on4)c3C)nc2n1`, `Cc1ccc(CN2CCN(Cc3c(C)nn(C(C)C)c3C)CC2CCO)o1` (stereo not drawn) is higher in “hERG current change (%, negative = inhibition) at 10uM” value: -67.5% for the first, -7.24% for the second.

First: CNC1=C(N(C(C)=O)c2ccc(Br)cc2)C(=O)c2ccccc2C1=O
Second: Cc1ccccc1C(=O)N1N=C(c2cccc(NS(C)(=O)=O)c2)CC1c1cccs1 (stereo not drawn)
The “hERG current change (%, negative = inhibition) at 10uM” value of the first is higher: 11.5% for the first, -6.36% for the second.

First: CCC(C)(C)NC(=O)CN(C(=O)CCC(=O)Nc1ccccn1)c1ccc(F)c(Cl)c1
Second: CCOC(=O)CC(NC(=O)Cc1cccs1)c1ccccc1Cl (stereo not drawn)
The “hERG current change (%, negative = inhibition) at 10uM” value of the first is lower: -1.31% for the first, 5.29% for the second.

Going from `O=C1N(C2CCCC2)C[C@@H]2C[C@@H](c3cccn3-c3nccs3)N3CCC[C@@]123` to `O=C1N(C2CCCC2)C[C@@H]2C[C@@H](c3cccn3-c3ccccn3)N3CCC[C@@]123`, the “hERG current change (%, negative = inhibition) at 10uM” value rises from -66.6% to -62.6%.

Compared with `CN1C[C@@H]2C[C@@H](c3cccn3-c3ccccn3)N3CCC[C@@]23C1=O`, `CN1C[C@@H]2C[C@@H](c3cccn3-c3nccs3)N3CCC[C@@]23C1=O` is higher in “hERG current change (%, negative = inhibition) at 10uM” value: -43.6% for the first, -19.2% for the second.

Going from `CCCCNc1nc2c(c(=O)[nH]c(=O)n2C)n1CCOc1ccccc1` to `Cc1ccc(CN2CCN(Cc3cn[nH]c3-c3ccccc3)CC2CCO)o1` (stereo not drawn), the “hERG current change (%, negative = inhibition) at 10uM” value falls from 3.6% to -12.7%.

Compared with `O=C(CCSc1ccccn1)c1ccccc1`, `Cc1ccc(CN2CCN(Cc3ccncc3)CC2CCO)o1` (stereo not drawn) is lower in “hERG current change (%, negative = inhibition) at 10uM” value: 8.82% for the first, -8.3% for the second.

Compared with `OCCC1CN(Cc2cnn(-c3ccc(F)cc3)c2)CCN1Cc1ccsc1` (stereo not drawn), `CCn1cc(CN2CCN(Cc3ccsc3)C(CCO)C2)cn1` (stereo not drawn) is higher in “hERG current change (%, negative = inhibition) at 10uM” value: -65.7% for the first, -3.26% for the second.

Going from `Cc1cc(C)c(CN2CCN(Cc3ccc(C)o3)C(CCO)C2)c(-n2cccn2)c1` (stereo not drawn) to `Cc1ccc(CN2CCN(Cc3c(C)nn(-c4ccc(F)cc4)c3C)CC2CCO)o1` (stereo not drawn), the “hERG current change (%, negative = inhibition) at 10uM” value rises from -76.4% to -34.6%.

Going from `Cc1ccc(CN2CCN(Cc3cnc(C)s3)CC2CCO)o1` (stereo not drawn) to `Cc1ccc(CN2CCN(Cc3ccc(O)cc3)CC2CCO)o1` (stereo not drawn), the “hERG current change (%, negative = inhibition) at 10uM” value falls from -1.95% to -7.85%.
